Measured values published in article PMC4336329 (PLoS ONE, 2015).
Screen size: about 310,000 compounds; about 14,000 (4.5%) showed an effect of 50% or more. The effect is printed as a negative number. The full list was thinned out, with strong results kept by preference.

target: human ether-à-go-go-related gene (hERG) potassium channel (human, UniProt Q12809); assay: primary screen, population patch clamp on CHO cells stably expressing hERG; higher = less effect of the substance
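Also: peak tail current of the secondary pulse compared with the same well before compound.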

Chain of human ether-à-go-go-related gene (hERG) potassium channel (Q12809 whole entry, looked up): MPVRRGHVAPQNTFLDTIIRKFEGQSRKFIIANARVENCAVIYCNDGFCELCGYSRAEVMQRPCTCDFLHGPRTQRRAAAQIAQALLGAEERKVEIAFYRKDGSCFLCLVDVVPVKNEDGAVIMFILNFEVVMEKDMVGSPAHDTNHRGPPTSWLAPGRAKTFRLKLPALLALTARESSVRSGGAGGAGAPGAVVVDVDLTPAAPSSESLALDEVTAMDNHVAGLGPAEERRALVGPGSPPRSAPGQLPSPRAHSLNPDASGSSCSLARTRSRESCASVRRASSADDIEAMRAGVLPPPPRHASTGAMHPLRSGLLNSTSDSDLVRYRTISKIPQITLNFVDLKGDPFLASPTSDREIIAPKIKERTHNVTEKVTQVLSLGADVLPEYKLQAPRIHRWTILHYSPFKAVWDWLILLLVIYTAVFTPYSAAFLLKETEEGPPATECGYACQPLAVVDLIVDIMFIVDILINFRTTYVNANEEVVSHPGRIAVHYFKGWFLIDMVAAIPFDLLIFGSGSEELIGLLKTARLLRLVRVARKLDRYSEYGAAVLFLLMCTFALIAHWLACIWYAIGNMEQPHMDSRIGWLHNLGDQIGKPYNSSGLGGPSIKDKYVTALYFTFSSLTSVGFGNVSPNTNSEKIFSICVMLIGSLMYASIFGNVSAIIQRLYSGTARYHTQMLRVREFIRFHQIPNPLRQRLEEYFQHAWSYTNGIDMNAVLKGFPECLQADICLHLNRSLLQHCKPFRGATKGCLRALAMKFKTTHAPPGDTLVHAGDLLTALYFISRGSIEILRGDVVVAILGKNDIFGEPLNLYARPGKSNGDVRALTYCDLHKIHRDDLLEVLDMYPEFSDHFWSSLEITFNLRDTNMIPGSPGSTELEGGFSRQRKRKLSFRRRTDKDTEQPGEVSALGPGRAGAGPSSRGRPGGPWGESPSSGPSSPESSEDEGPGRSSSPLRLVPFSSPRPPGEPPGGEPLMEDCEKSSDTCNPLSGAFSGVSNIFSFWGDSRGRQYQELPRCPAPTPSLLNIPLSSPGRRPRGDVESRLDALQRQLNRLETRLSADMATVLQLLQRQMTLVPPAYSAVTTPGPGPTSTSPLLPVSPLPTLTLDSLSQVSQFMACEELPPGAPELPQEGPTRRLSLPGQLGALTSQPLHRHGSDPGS

Going from `Cc1ccnc(NCc2ccccc2O)c1` to `Cc1ccc(C)c(N=Cc2c(O)c3ccccc3oc2=O)c1`, the “hERG current change (%, negative = inhibition) at 10uM” value rises from 14.6% to 16.3%.

First: O=C1CCC([N+](=O)[O-])C(c2ccc(-c3ccccc3)cc2)N1 (stereo not drawn)
Second: O=C(OCc1nnc(-c2ccc([N+](=O)[O-])cc2)o1)C1CC(=O)N(CCc2ccccc2)C1 (stereo not drawn)
The “hERG current change (%, negative = inhibition) at 10uM” value of the first is higher: -11.3% for the first, -61.7% for the second.

Compared with `Cc1ccc(N2C(=O)C3CC(c4ccccc4)=C4C5C=CC(C6C(=O)N(c7ccc(C)cc7)C(=O)C56)C4C3C2=O)cc1` (stereo not drawn), `Cc1ccc(N2C(=O)C3CC(c4ccccc4)=C4C5C=CC(C6C(=O)N(c7ccc(C)cc7C)C(=O)C56)C4C3C2=O)c(C)c1` (stereo not drawn) is higher in “hERG current change (%, negative = inhibition) at 10uM” value: -73.6% for the first, 7.82% for the second.

First: Cc1ccc(N2C(=O)C3C4CC(=O)C(c5ccccc54)C3C2=O)cc1 (stereo not drawn)
Second: NC(=O)[C@@H]1[C@@H]2C(=O)N(c3ccc(F)cc3)C(=O)[C@@H]2[C@H]2C=Cc3ccccc3N21
The “hERG current change (%, negative = inhibition) at 10uM” value of the first is lower: 2.69% for the first, 14.2% for the second.

Going from `C=C[C@]1(C)C[C@@H](OC(=O)CSCCN(CC)CC)[C@]2(C)C(C)CC[C@]3(CCC(=O)[C@H]32)[C@@H](C)[C@@H]1O` (stereo partly drawn) to `C=C[C@]1(C)C[C@@H](OC(=O)CSCCN(CC)CC)[C@]2(C)C(C)CC[C@]3(CCC(=O)[C@H]32)[C@@H](C)[C@@H]1O.O=C(O)/C=C/C(=O)O` (stereo partly drawn), the “hERG current change (%, negative = inhibition) at 10uM” value falls from -61.9% to -68.3%.

Compared with `O=C(Cc1noc2ccccc12)NNC(=S)Nc1ccc(Cl)cc1`, `O=C(Nc1ccc(F)c([N+](=O)[O-])c1)C1CC(=O)N(Cc2ccccc2)C1` (stereo not drawn) is lower in “hERG current change (%, negative = inhibition) at 10uM” value: 16.5% for the first, -34.4% for the second.

Compared with `Cn1nc(C(F)(F)F)c(-c2ccc(Br)cc2)c1NC(=O)Nc1ccc(F)cc1F`, `COC(=O)c1oc2ccc(Br)cc2c1NC(=O)CCCN1C(=O)c2ccccc2C1=O` is higher in “hERG current change (%, negative = inhibition) at 10uM” value: 13% for the first, 17.1% for the second.

First: Cc1ccc(C(=O)C2(C)C3c4cc(Br)ccc4OC(=O)C32C(=O)c2ccco2)cc1 (stereo not drawn)
Second: Cc1ccccc1C(C(=O)NC1CCCCC1)N(C(=O)CNC(=O)c1ccco1)c1cccnc1 (stereo not drawn)
The “hERG current change (%, negative = inhibition) at 10uM” value of the first is higher: 15.8% for the first, 6.3% for the second.

First: CCCNC(=O)[C@H]1N2C(=O)c3c(ccc(OC)c3OC)C2SC1(C)C (stereo partly drawn)
Second: CCOc1ccc(COC(=O)C2CC(=O)N(CCc3ccccc3)C2)cc1OC (stereo not drawn)
The “hERG current change (%, negative = inhibition) at 10uM” value of the first is higher: 16.4% for the first, -21.6% for the second.

Going from `COc1ccc(CCNC(=O)CN(c2ccccc2)S(C)(=O)=O)cc1OC` to `COc1ccc(OC)c(CCNC(=O)CCn2nc(C)c3c(C)n(-c4ccccc4)nc3c2=O)c1`, the “hERG current change (%, negative = inhibition) at 10uM” value rises from -8.06% to 18.5%.

First: CC(C)(C)CN1CCNC(=O)C1CC(=O)NC1Cc2ccccc2C1 (stereo not drawn)
Second: CCOC(=O)c1oc2ccccc2c1NC(=O)CN1CCN(C)CC1
The “hERG current change (%, negative = inhibition) at 10uM” value of the first is higher: 4.08% for the first, -58.4% for the second.

First: CCNC(=O)O/N=C(\C)c1sc(-c2ccc(Cl)cc2)nc1C
Second: COc1ccc2oc(C(=O)Nc3nccs3)c(C)c2c1
The “hERG current change (%, negative = inhibition) at 10uM” value of the first is lower: -23.9% for the first, 16.7% for the second.

Compared with `CCCS(=O)(=O)c1c(S(=O)(=O)CCC)c2cc(CC)ccn2c1C(=O)OC`, `CCCS(=O)(=O)c1c(S(=O)(=O)CCC)c2ccccn2c1C(=O)OC` is higher in “hERG current change (%, negative = inhibition) at 10uM” value: -29.2% for the first, -7.5% for the second.

Going from `CCCS(=O)(=O)c1c(S(=O)(=O)CCC)c2cc(-c3ccncc3)ccn2c1C(=O)OC` to `Cc1cc(SCC(=O)Nc2cccc(S(N)(=O)=O)c2)c(C)cc1Br`, the “hERG current change (%, negative = inhibition) at 10uM” value rises from -50.2% to 30.8%.

Going from `O=C(CSc1nnc(NCc2ccccc2)s1)NC1CCS(=O)(=O)C1` (stereo not drawn) to `CC(C)CN(C(=O)CSc1n[nH]c(-c2cccs2)n1)C1CCS(=O)(=O)C1` (stereo not drawn), the “hERG current change (%, negative = inhibition) at 10uM” value falls from 10.1% to -2.69%.

First: Cc1ccc(-c2noc(CCC(=O)Nc3ccccc3N3CCN(C)CC3)n2)cc1
Second: Cc1ccc(CN2CC(C(=O)OCc3ccccc3Cl)CC2=O)cc1 (stereo not drawn)
The “hERG current change (%, negative = inhibition) at 10uM” value of the first is lower: -33.7% for the first, 0.354% for the second.

First: CSc1nc(-c2ccccc2)nn1S(=O)(=O)c1ccccc1
Second: O=C(OCc1nnc(-c2ccccc2)o1)C1CC(=O)N(c2ccccc2)C1 (stereo not drawn)
The “hERG current change (%, negative = inhibition) at 10uM” value of the first is higher: 7% for the first, -21.5% for the second.

First: CCOC(=O)C1(Cc2cccc(OC)c2)CCN(Cc2cccn2-c2nccs2)CC1
Second: CCOC(=O)C1(Cc2ccccc2)CCN(Cc2cccn2-c2nccs2)CC1
The “hERG current change (%, negative = inhibition) at 10uM” value of the first is higher: -72% for the first, -82% for the second.

Compared with `CCOC(=O)C1(Cc2cccc(OC)c2)CCN(Cc2cccn2-c2ccccn2)CC1`, `CCOC(=O)C1(Cc2cccc(OC)c2)CCN(Cc2cccnc2)CC1` is higher in “hERG current change (%, negative = inhibition) at 10uM” value: -74.8% for the first, -16.4% for the second.

Compared with `CCOC(=O)C1(Cc2cccc(OC)c2)CCN(Cc2ccon2)CC1`, `CCOC(=O)c1oc2ccc(OC)cc2c1NC(=O)CN1CCN(C)CC1.Cl` is lower in “hERG current change (%, negative = inhibition) at 10uM” value: 1.68% for the first, -5.54% for the second.

Compared with `COc1ccc(-n2nc(C(=O)NCC(=O)N(C)Cc3ccccc3)c3ccccc3c2=O)cc1`, `Cc1nn(-c2ccccc2)c(C)c1NC(=O)COC(=O)C1CC(=O)N(CCc2ccccc2)C1` (stereo not drawn) is higher in “hERG current change (%, negative = inhibition) at 10uM” value: -8.21% for the first, 9.52% for the second.

Compared with `Nc1ccc(C(=O)OCC(=O)c2cccc([N+](=O)[O-])c2)cc1`, `O=C(Nc1cccc([N+](=O)[O-])c1)C1CC(=O)N(Cc2ccccc2)C1` (stereo not drawn) is lower in “hERG current change (%, negative = inhibition) at 10uM” value: 39.8% for the first, -53.2% for the second.

Compared with `O=C(Nc1ccccc1)C1CC(=O)N(Cc2ccccc2)C1` (stereo not drawn), `O=C(OCc1nnc(-c2ccccc2)o1)C1CC(=O)N(CCc2ccccc2)C1` (stereo not drawn) is lower in “hERG current change (%, negative = inhibition) at 10uM” value: 2.14% for the first, -31% for the second.

First: O=C(OCc1ccc([N+](=O)[O-])cc1)C1CC(=O)N(CCc2ccccc2)C1 (stereo not drawn)
Second: O=C(OCc1ccc([N+](=O)[O-])cc1)C1CC(=O)N(Cc2ccccc2Cl)C1 (stereo not drawn)
The “hERG current change (%, negative = inhibition) at 10uM” value of the first is lower: -69.4% for the first, -66.4% for the second.

Going from `CCOC(=O)c1ccccc1NC(=O)COC(=O)C1CCCC1` to `CCOC(=O)c1ccccc1NC(=O)COC(=O)C1CC(=O)N(CCc2ccccc2)C1` (stereo not drawn), the “hERG current change (%, negative = inhibition) at 10uM” value falls from -2.49% to -75.6%.

Going from `O=C(OCc1ccccc1Cl)C1CC(=O)N(Cc2ccco2)C1` (stereo not drawn) to `O=C(O)C1CC(=O)N(CCc2ccccc2)C1` (stereo not drawn), the “hERG current change (%, negative = inhibition) at 10uM” value falls from 11.4% to 6.79%.

Compared with `O=C(N/N=C/C(Br)=C/c1ccccc1)C1CC1`, `O=C(Nc1ccccc1)C12CC3CC(C1)CC(n1cnc([N+](=O)[O-])n1)(C3)C2` is lower in “hERG current change (%, negative = inhibition) at 10uM” value: 32.2% for the first, -59.6% for the second.

First: COc1ccc(NC(=O)Cn2nnc(C(=O)NCc3ccc4c(c3)OCO4)c2N)c(OC)c1
Second: COc1ccc(NC(=O)C23CC4CC(C2)CC(n2cnc(Br)n2)(C4)C3)c(OC)c1
The “hERG current change (%, negative = inhibition) at 10uM” value of the first is higher: 18.1% for the first, -23.4% for the second.

First: CCOC(=O)c1oc2ccc(Br)cc2c1NC(=O)CN1CCN(C)CC1
Second: COC(=O)c1oc2ccc(Br)cc2c1NC(=O)CN1CCN(C)CC1
The “hERG current change (%, negative = inhibition) at 10uM” value of the first is lower: -65.8% for the first, -62.3% for the second.

First: CCCC(=O)Nc1c(C(=O)OCC)oc2ccccc12
Second: CCOC(=O)c1oc2ccccc2c1NC(=O)CN1CCOCC1
The “hERG current change (%, negative = inhibition) at 10uM” value of the first is lower: 1.98% for the first, 6.54% for the second.

Compared with `COC(=O)c1oc2ccc(Br)cc2c1NC(C)=O`, `COC(=O)c1oc2ccc(Br)cc2c1NC(=O)CCN1CCOCC1` is lower in “hERG current change (%, negative = inhibition) at 10uM” value: 3.19% for the first, -17.7% for the second.

Going from `CCc1ccc(C(C(=O)NC2CCCC2)N(C(=O)/C=C/C(=O)Nc2cc(C)on2)c2ccccc2C)cc1` (stereo not drawn) to `CC(=O)c1cccc(NC(=O)COc2ccc(S(=O)(=O)N3CCOCC3)cc2)c1`, the “hERG current change (%, negative = inhibition) at 10uM” value falls from 9.58% to -10.1%.

Compared with `C/C(=N\Nc1ccccc1Cl)c1ccc(-n2ccnc2)cc1`, `Cn1c(=O)c([N+](=O)[O-])c(NCC(O)c2ccccc2)c2ccccc21` (stereo not drawn) is higher in “hERG current change (%, negative = inhibition) at 10uM” value: -7.1% for the first, -2.03% for the second.

First: COCCCN1CN=C(NS(=O)(=O)c2ccc(C)cc2)NC1
Second: Cc1ccc(S(=O)(=O)NCCC(=O)NC2CCCCC2C)cc1 (stereo not drawn)
The “hERG current change (%, negative = inhibition) at 10uM” value of the first is higher: 13.3% for the first, 3.4% for the second.

First: Cc1nc2ccc(-c3nc4ccccc4[nH]3)cc2[nH]1
Second: CCOC(=O)Cc1nn(C(C)C)c(=O)c2ccccc12
The “hERG current change (%, negative = inhibition) at 10uM” value of the first is lower: 7.78% for the first, 26.6% for the second.

First: CC(=O)Nc1ccc(NC(=O)C23CC4CC(C2)CC(n2cnc(Br)n2)(C4)C3)cc1
Second: COC(=O)c1ccc(NC(=O)C23CC4CC(C2)CC(n2cnc(Cl)n2)(C4)C3)cc1
The “hERG current change (%, negative = inhibition) at 10uM” value of the first is lower: -63.4% for the first, -27.3% for the second.

Going from `COc1ccc(OC)c(NC(=O)C23CC4CC(C2)CC(n2cnc(Br)n2)(C4)C3)c1` to `COc1ccc(NC(=O)C23CC4CC(C2)CC(n2cnc(Br)n2)(C4)C3)c(C)c1`, the “hERG current change (%, negative = inhibition) at 10uM” value rises from -41.2% to -9.06%.

Going from `COc1cc(NC(=O)C23CC4CC(C2)CC(n2cnc([N+](=O)[O-])n2)(C4)C3)cc(OC)c1` to `Cc1ccc(F)cc1NC(=O)C12CC3CC(C1)CC(n1cnc([N+](=O)[O-])n1)(C3)C2`, the “hERG current change (%, negative = inhibition) at 10uM” value rises from -66.7% to -52.8%.

First: O=C(Nc1cccc2ccccc12)C12CC3CC(C1)CC(n1cnc([N+](=O)[O-])n1)(C3)C2
Second: COC(=O)c1ccccc1NC(=O)C12CC3CC(C1)CC(n1cnc(Cl)n1)(C3)C2
The “hERG current change (%, negative = inhibition) at 10uM” value of the first is lower: -44.5% for the first, -38.5% for the second.

Going from `COc1ccc(NC(=O)C23CC4CC(C2)CC(n2cnc(Br)n2)(C4)C3)cc1OC` to `COc1ccc(NC(=O)C23CC4CC(C2)CC(n2cnc(Br)n2)(C4)C3)cc1Cl`, the “hERG current change (%, negative = inhibition) at 10uM” value rises from -2.41% to 3.08%.

For `Cc1cccc(NC(=O)CCn2nc(C)cc2C)c1`, the “hERG current change (%, negative = inhibition) at 10uM” value was 9.02%.
